Experimental data: PubChem BioAssay (Tox21)
Inconclusive results are not listed. The source made the active and inactive calls. Calls follow the shape of the dose curve; as a rule, active = well fitted cell-killing curve with a large enough effect in the repeat runs; inconclusive = weak or mixed curves, or effect the other way; inactive = flat fitted curve, though single readings scatter.

assay: qHTS assay to identify small molecule agonists of the constitutive androstane receptor (CAR) signaling pathway - cell viability counter screen (AID 1224836); conditions: HepG2-CYP2B6-hCAR viability, CellTiter-Fluor, 23 h, PK11195 added to every well; series mostly up to 92.4 µM; viability change, negative = cytotoxic: at the top concentration
How it was run: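 HepG2-CYP2B6-hCAR, 2500 cells/well, 4 h pre-incubation; cpd 15 conc + PK11195 0.75 uM final; 23 h, 37 C/5% CO2; CellTiter-Fluor, fluorescence.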
% is scaled to controls: 0 for no effect and ±100 for the full control effect; potency is read from the fitted curve at half-maximal effect.
Also: nearly all actives have a fitted effect of over 45% in size.

Compound | viability change, negative = cytotoxic | Potency
CCCCCCCCCCCCCCCS(=O)(=O)Oc1ccccc1 | 3.1% [at 42.5 µM] (inactive) | –
CCC1=C[C@@H]2CN(C1)Cc1c([nH]c3ccccc13)[C@@](C(=O)OC)(c1cc3c(cc1OC)N(C)[C@H]1[C@@](O)(C(=O)OC)[C@H](OC(C)=O)[C@]4(CC)C=CCN5CC[C@]31[C@@H]54)C2 | – | 4.22 µM (active)
CCN1/C(=C/C=C/c2sc3ccccc3[n+]2CC)Sc2ccccc21 | – | 13 µM (active)
O=C(Nc1cccc(Cl)c1)OCC#CCCl | – | 54.5 µM (active)
COc1ccc(-c2ccc3cc(C(=O)O)ccc3c2)cc1C12CC3CC(CC(C3)C1)C2 | -22.5% [at 42.5 µM] (inactive) | –
CCCN(CCC)C(=O)C(CCC(=O)OCCCN1CCN(CCOC(=O)Cc2c(C)n(C(=O)c3ccc(Cl)cc3)c3ccc(OC)cc23)CC1)NC(=O)c1ccccc1 (stereo not drawn) | – | 23.7 µM (active)
CCCCN(CCCC)c1ccc(C(=O)c2ccccc2C(=O)O)c(O)c1 | -10.8% (inactive) | –
N#CSc1ccc(N)c([N+](=O)[O-])c1 | – | 48.9 µM (active)
Nc1c2ccccc2nc2ccccc12 | 2.71% [at 42.5 µM] (inactive) | –
Cc1cc(O)c(Cl)c(C)c1Cl | -6.45% (inactive) | –
CCC(C)Nc1ccc(NC(C)CC)cc1 (stereo not drawn) | – | 19.7 µM (active)
Oc1ccc2cc(SSc3ccc4cc(O)ccc4c3)ccc2c1 | – | inactive
CCCCCCC[N+](CC)(CC)CCCCc1ccc(Cl)cc1 | -13.9% [at 42.5 µM] (inactive) | –
CCCCCCCCCCCCCC[P+](CCCC)(CCCC)CCCC (tested in a mixture with another compound) | – | 19.4 µM (active)
Cc1ccc(O)c(C(C)(C)C)c1 | – | inactive
NNc1nc(-c2ccccc2)cs1 | 1.17% (inactive) | –

Compound | viability change, negative = cytotoxic | Potency
CCOc1ccc2nc3cc(N)ccc3c(N)c2c1 | 7.64% [at 42.5 µM] (inactive) | –
CC(=O)S[C@@H]1CC2=CC(=O)CC[C@]2(C)[C@H]2CC[C@@]3(C)[C@@H](CC[C@@]34CCC(=O)O4)[C@H]12 | -15.9% (inactive) | –
O=C(NOCC1CC1)c1ccc(F)c(F)c1Nc1ccc(I)cc1Cl | -24.3% [at 42.5 µM] (inactive) | –
OCc1c[nH]c2ccccc12 | -15.1% (inactive) | –
Cn1cc(C(=O)[C@@H]2CCc3nc[nH]c3C2)c2ccccc21 | -5.08% [at 42.5 µM] (inactive) | –
O=C(Nc1ccc(Oc2ccc(Cl)cc2)c(Cl)c1)c1cc(I)cc(I)c1O | 0.625% [at 42.5 µM] (inactive) | –
Cc1cccc(CN2CCN(C(c3ccccc3)c3ccc(Cl)cc3)CC2)c1 (stereo not drawn) | 2.98% [at 42.5 µM] (inactive) | –
CN(C)CCCOC1(Cc2ccccc2)CCCCCC1 | -8.23% [at 42.5 µM] (inactive) | –
c1cc(C(c2ccc(OCC3CO3)cc2)c2ccc(OCC3CO3)cc2)ccc1OCC1CO1 (stereo not drawn) | -19.2% (inactive) | –
CCCCCCCCn1sc(Cl)c(Cl)c1=O | – | 30.6 µM (active)
COc1cccc2c1C(=O)c1c(O)c3c(c(O)c1C2=O)C[C@@](O)(C(=O)CO)C[C@@H]3O[C@H]1C[C@H](N)[C@H](O[C@@H]2CCCCO2)[C@H](C)O1 | – | 7.5 µM (active)
CCCCCCCCS(=O)C(C)Cc1ccc2c(c1)OCO2 (stereo not drawn) | -0.614% (inactive) | –
CCN(CC)CCCC(C)Nc1c2ccc(Cl)cc2nc2ccc(OC)cc12 (stereo not drawn) | 3.75% [at 42.5 µM] (inactive) | –
Cc1c(C)c2c(c(C)c1OC(=O)CCC(=O)O)CC[C@@](C)(CCC[C@H](C)CCC[C@H](C)CCCC(C)C)O2 | -2.58% (inactive) | –
C[C@@H]1C[C@H]2[C@@H]3CCC4=CC(=O)C=C[C@]4(C)[C@@]3(Cl)[C@@H](O)C[C@]2(C)[C@@]1(OC(=O)c1ccco1)C(=O)CCl | -0.319% [at 42.5 µM] (inactive) | –

assay: qHTS assay to identify small molecule antagonists of the constitutive androstane receptor (CAR) signaling pathway - cell viability counter screen (AID 1224837); conditions: HepG2-CYP2B6-hCAR viability, CellTiter-Fluor, 23 h, co-treated with 50 nM CITCO; series mostly up to 92.4 µM; activity change, negative = cytotoxicity: at the top concentration
How it was run: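 In quantitative HTS format, compounds at 15 concentrations were applied to HepG2 cells double-transfected with hCAR and CYP2B6-2.2kb under 50 nM CITCO stimulation; live-cell protease activity was read after 23 hr via CellTiter-Fluor.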

Compound | activity change, negative = cytotoxicity | Potency
CCCCCCCCCCCCCCCS(=O)(=O)Oc1ccccc1 | 0.109% [at 42.5 µM] (inactive) | –
CCC1=C[C@@H]2CN(C1)Cc1c([nH]c3ccccc13)[C@@](C(=O)OC)(c1cc3c(cc1OC)N(C)[C@H]1[C@@](O)(C(=O)OC)[C@H](OC(C)=O)[C@]4(CC)C=CCN5CC[C@]31[C@@H]54)C2 | – | 2.37 µM (active)
CCN1/C(=C/C=C/c2sc3ccccc3[n+]2CC)Sc2ccccc21 | – | 11.6 µM (active)
O=C(Nc1cccc(Cl)c1)OCC#CCCl | – | 38.6 µM (active)
COc1ccc(-c2ccc3cc(C(=O)O)ccc3c2)cc1C12CC3CC(CC(C3)C1)C2 | -21.8% [at 42.5 µM] (inactive) | –
CCCN(CCC)C(=O)C(CCC(=O)OCCCN1CCN(CCOC(=O)Cc2c(C)n(C(=O)c3ccc(Cl)cc3)c3ccc(OC)cc23)CC1)NC(=O)c1ccccc1 (stereo not drawn) | – | 26.6 µM (active)
CCCCN(CCCC)c1ccc(C(=O)c2ccccc2C(=O)O)c(O)c1 | -5.36% (inactive) | –
N#CSc1ccc(N)c([N+](=O)[O-])c1 | – | 43.5 µM (active)
Nc1c2ccccc2nc2ccccc12 | -4.74% [at 42.5 µM] (inactive) | –
Cc1cc(O)c(Cl)c(C)c1Cl | -12.1% (inactive) | –
CCC(C)Nc1ccc(NC(C)CC)cc1 (stereo not drawn) | – | 31.2 µM (active)
Oc1ccc2cc(SSc3ccc4cc(O)ccc4c3)ccc2c1 | – | inactive
CCCCCCC[N+](CC)(CC)CCCCc1ccc(Cl)cc1 | -21.6% [at 42.5 µM] (inactive) | –
CCCCCCCCCCCCCC[P+](CCCC)(CCCC)CCCC (tested in a mixture with another compound) | – | 19.4 µM (active)
CCN(Cc1cccnc1)C(=O)c1cccc(Cl)c1[C@]1(C)C(=O)N(Cc2ccc(OC)cc2OC)c2ccc(Cl)cc21 | -26.3% (inactive) | –
Cc1ccc(O)c(C(C)(C)C)c1 | – | inactive

Compound | activity change, negative = cytotoxicity | Potency
NNc1nc(-c2ccccc2)cs1 | 1.27% (inactive) | –
CCOc1ccc2nc3cc(N)ccc3c(N)c2c1 | 4.44% [at 42.5 µM] (inactive) | –
CC(=O)S[C@@H]1CC2=CC(=O)CC[C@]2(C)[C@H]2CC[C@@]3(C)[C@@H](CC[C@@]34CCC(=O)O4)[C@H]12 | -17.3% (inactive) | –
O=C(NOCC1CC1)c1ccc(F)c(F)c1Nc1ccc(I)cc1Cl | -27.7% [at 42.5 µM] (inactive) | –
CNCc1cc(F)ccc1Oc1ccc(Cl)c(Cl)c1 | – | 61.1 µM (active)
OCc1c[nH]c2ccccc12 | -10.7% (inactive) | –
Cn1cc(C(=O)[C@@H]2CCc3nc[nH]c3C2)c2ccccc21 | -7.55% [at 42.5 µM] (inactive) | –
O=C(Nc1ccc(Oc2ccc(Cl)cc2)c(Cl)c1)c1cc(I)cc(I)c1O | 7.93% [at 42.5 µM] (inactive) | –
Cc1cccc(CN2CCN(C(c3ccccc3)c3ccc(Cl)cc3)CC2)c1 (stereo not drawn) | 11% [at 42.5 µM] (inactive) | –
CN(C)CCCOC1(Cc2ccccc2)CCCCCC1 | -1.03% [at 42.5 µM] (inactive) | –
c1cc(C(c2ccc(OCC3CO3)cc2)c2ccc(OCC3CO3)cc2)ccc1OCC1CO1 (stereo not drawn) | -14% (inactive) | –
CCCCCCCCn1sc(Cl)c(Cl)c1=O | – | 30.6 µM (active)
COc1cccc2c1C(=O)c1c(O)c3c(c(O)c1C2=O)C[C@@](O)(C(=O)CO)C[C@@H]3O[C@H]1C[C@H](N)[C@H](O[C@@H]2CCCCO2)[C@H](C)O1 | – | 8.41 µM (active)
CCCCCCCCS(=O)C(C)Cc1ccc2c(c1)OCO2 (stereo not drawn) | -0.729% (inactive) | –
Cc1c(C)c2c(c(C)c1OC(=O)CCC(=O)O)CC[C@@](C)(CCC[C@H](C)CCC[C@H](C)CCCC(C)C)O2 | 0.425% (inactive) | –
C[C@@H]1C[C@H]2[C@@H]3CCC4=CC(=O)C=C[C@]4(C)[C@@]3(Cl)[C@@H](O)C[C@]2(C)[C@@]1(OC(=O)c1ccco1)C(=O)CCl | -11.2% [at 42.5 µM] (inactive) | –
